# Laboratory results from publication PMC5700166.
# Where a chain is given by its changes, count along the chain named.
# How the values were obtained:
# Assay in all cases: protein-binding microarray (PBM); PBM: ~300 nM protein, 6 mM HEPES pH 7.8, 80 mM KCl, 0.5 mM EDTA, 0.5 mM EGTA, 6% glycerol, 35 ng/ul poly-dIdC, 1% milk, 1 h, room temperature; Ap Aiptasia and Nv Nematostella (sea anemones) / Co Capsaspora / Aq Amphimedon (sponge) / Dm Drosophila / Hu human; RHD is the Rel homology domain; high values mean tight binding
# Details in all cases: dsDNA, one strand shown
# GST-Ap-NF-kB RHD = biological target: T1, GST-Ap-NF-kB RHD (Exaiptasia pallida (Aiptasia), UniProt A0A913YAJ5 2-422)
# T1 sequence: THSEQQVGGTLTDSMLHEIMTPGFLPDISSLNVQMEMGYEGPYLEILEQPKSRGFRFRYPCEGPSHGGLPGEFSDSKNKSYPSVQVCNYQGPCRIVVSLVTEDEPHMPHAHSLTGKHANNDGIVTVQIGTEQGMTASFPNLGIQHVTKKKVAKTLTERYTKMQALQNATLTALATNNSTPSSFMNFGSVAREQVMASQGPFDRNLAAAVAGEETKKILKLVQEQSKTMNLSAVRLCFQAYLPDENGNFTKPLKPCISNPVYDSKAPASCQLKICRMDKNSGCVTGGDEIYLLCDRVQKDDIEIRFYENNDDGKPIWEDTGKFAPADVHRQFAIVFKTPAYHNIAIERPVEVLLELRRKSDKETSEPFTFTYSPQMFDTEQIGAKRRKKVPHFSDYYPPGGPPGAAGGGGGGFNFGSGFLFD
# [1] = biological target: T2, GST-Nv-NF-kB (Cys allele) (Nematostella vectensis, UniProt E5G601 2-411)
# T2 sequence: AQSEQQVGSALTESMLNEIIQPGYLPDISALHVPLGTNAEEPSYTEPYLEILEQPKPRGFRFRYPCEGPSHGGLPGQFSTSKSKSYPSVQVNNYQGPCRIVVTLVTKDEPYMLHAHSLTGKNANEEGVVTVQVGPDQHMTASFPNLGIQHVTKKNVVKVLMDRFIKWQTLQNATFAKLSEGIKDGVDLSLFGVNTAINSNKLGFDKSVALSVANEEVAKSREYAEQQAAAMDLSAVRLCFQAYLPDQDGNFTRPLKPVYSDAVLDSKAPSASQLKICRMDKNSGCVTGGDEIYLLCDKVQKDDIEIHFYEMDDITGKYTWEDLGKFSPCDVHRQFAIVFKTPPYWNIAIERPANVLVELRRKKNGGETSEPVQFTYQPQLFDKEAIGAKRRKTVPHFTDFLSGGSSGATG
# [2] = biological target: T3, GST-Nv-NF-kB (Ser allele) (Nematostella vectensis, UniProt A7UNT2 2-411)
# T3 sequence: T2 sequence with Q21R, C66S, S207N, E215Q, V217A, E225K, A268E, D399E
# GST-Co-NF-kB = biological target: T4, GST-Co-NF-kB (Capsaspora owczarzaki, UniProt F1ARL5 200-546)
# T4 sequence: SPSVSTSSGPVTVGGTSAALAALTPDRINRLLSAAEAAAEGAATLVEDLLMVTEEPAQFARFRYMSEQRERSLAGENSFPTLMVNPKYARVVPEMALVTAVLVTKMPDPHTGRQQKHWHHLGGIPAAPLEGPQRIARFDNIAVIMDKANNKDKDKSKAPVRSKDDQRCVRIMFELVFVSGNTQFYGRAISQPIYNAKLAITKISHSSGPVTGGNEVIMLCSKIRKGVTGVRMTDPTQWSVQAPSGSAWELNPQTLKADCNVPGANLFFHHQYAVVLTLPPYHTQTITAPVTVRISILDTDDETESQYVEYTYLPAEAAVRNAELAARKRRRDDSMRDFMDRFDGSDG
# GST-Dm-Relish = biological target: T5, GST-Dm-Relish (Drosophila melanogaster, UniProt Q94527 99-473)
# T5 sequence: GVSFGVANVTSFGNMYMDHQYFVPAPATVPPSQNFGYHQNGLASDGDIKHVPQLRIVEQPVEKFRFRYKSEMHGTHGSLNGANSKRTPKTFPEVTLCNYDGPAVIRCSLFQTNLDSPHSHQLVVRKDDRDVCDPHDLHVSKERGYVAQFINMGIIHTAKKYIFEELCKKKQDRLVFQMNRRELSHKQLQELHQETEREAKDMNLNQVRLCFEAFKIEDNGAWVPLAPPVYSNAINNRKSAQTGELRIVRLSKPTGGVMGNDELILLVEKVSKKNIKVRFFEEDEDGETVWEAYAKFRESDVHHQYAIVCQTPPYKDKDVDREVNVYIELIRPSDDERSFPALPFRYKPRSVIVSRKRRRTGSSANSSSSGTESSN
# GST-Aq-NF-kB = biological target: T6, GST-Aq-NF-kB (Amphimedon queenslandica, UniProt A9Y5G7 2-389)
# T6 sequence: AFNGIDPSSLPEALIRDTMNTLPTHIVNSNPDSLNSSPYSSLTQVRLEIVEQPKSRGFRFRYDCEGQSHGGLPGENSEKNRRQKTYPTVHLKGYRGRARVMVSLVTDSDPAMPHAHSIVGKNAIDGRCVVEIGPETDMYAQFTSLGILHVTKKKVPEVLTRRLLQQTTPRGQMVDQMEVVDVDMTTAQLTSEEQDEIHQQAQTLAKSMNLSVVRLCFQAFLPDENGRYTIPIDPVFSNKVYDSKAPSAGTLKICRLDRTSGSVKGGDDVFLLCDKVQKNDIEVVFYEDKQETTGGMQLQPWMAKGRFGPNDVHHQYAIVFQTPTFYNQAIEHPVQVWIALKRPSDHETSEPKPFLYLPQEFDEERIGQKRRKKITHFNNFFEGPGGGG
# GST-Hu-p50 = GST-Hu-p50 (Homo sapiens, UniProt P19838 7-356)
# GST-Hu-p50, sequence (P19838 7-356): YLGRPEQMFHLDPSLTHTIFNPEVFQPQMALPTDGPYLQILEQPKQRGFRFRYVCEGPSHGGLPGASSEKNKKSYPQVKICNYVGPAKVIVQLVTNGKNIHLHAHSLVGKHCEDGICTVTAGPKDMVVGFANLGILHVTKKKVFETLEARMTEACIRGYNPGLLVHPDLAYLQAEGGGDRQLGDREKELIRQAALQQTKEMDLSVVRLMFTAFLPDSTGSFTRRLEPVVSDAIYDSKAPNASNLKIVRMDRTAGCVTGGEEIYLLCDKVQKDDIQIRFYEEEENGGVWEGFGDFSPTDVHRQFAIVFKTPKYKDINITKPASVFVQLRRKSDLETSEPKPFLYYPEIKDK
Sequence,binding signal (GST-Ap-NF-kB RHD) [z-score],binding signal [1] [z-score],binding signal [2] [z-score],binding signal (GST-Co-NF-kB) [z-score],binding signal (GST-Dm-Relish) [z-score],binding signal (GST-Aq-NF-kB) [z-score],binding signal (GST-Hu-p50) [z-score]
CCGATTAACATCAGACTTTCCCATGATGTTAATCGGGTCTTGATTCGCTTGACGCTGCTG,3,4.28,3.69,2.74,1.53,4.28,3.45
CCGATTAACATCAGGGGAATATATGATGTTAATCGGGTCTTGATTCGCTTGACGCTGCTG,7.96,9.67,9,7.8,5.02,7.45,6.01
CCGATTAACATCAGGAGCTCCCCTGATGTTAATCGGGTCTTGATTCGCTTGACGCTGCTG,4.8,2.61,1.84,2.71,1.84,4.7,2.1
CCGATTAACATCAGCAATTCCCCTGATGTTAATCGGGTCTTGATTCGCTTGACGCTGCTG,7.03,7.8,9.25,5.7,3.8,5.36,6.4
CCGATTAACATCAGAAGATCCCCTGATGTTAATCGGGTCTTGATTCGCTTGACGCTGCTG,7.16,6.92,6.96,2.91,7.44,6.44,5.61
CCGATTAACATCAAAAGTCCCCCTGATGTTAATCGGGTCTTGATTCGCTTGACGCTGCTG,8.58,8.14,8.36,7.93,9.15,7.54,6.72
CCGATTAACATCATATTCCCCCATGATGTTAATCGGGTCTTGATTCGCTTGACGCTGCTG,6.56,7.4,7.13,8.84,3.91,5.97,6.3
CCGATTAACATCAGATACTCCCCTGATGTTAATCGGGTCTTGATTCGCTTGACGCTGCTG,5.47,4.28,4.21,4.31,1.86,4.46,3.57
CCGATTAACATCAAAATACCCCCTGATGTTAATCGGGTCTTGATTCGCTTGACGCTGCTG,9.02,7.56,8.62,7.21,7.72,7.21,6.58
CCGATTAACATCAACGATTCCCCTGATGTTAATCGGGTCTTGATTCGCTTGACGCTGCTG,5.94,6.55,8.86,6.02,3.74,4.38,5.62
CCGATTAACATCATGGGGGGTAATGATGTTAATCGGGTCTTGATTCGCTTGACGCTGCTG,3.64,3.18,2.78,5.06,2.79,3.56,3.21
CCGATTAACATCAGGGGATGAATTGATGTTAATCGGGTCTTGATTCGCTTGACGCTGCTG,3.07,4.37,5.12,4.99,2.75,3.44,3.88
CCGATTAACATCAAGATACCCCCTGATGTTAATCGGGTCTTGATTCGCTTGACGCTGCTG,7.1,4.31,5.25,4.96,4.14,4.36,4.66
CCGATTAACATCAAGGGGTTTTCTGATGTTAATCGGGTCTTGATTCGCTTGACGCTGCTG,7.68,7.5,6.68,1.68,7.2,6.95,6.56
CCGATTAACATCAGGGAATTGCATGATGTTAATCGGGTCTTGATTCGCTTGACGCTGCTG,2.48,4.23,4.1,2.6,1.11,3.49,3.1
CCGATTAACATCAGGGGATTTACTGATGTTAATCGGGTCTTGATTCGCTTGACGCTGCTG,8.92,9.25,10.4,3.45,10.5,7.83,7.61
CCGATTAACATCACGGGAAATCCTGATGTTAATCGGGTCTTGATTCGCTTGACGCTGCTG,5.03,6.03,5.29,4.57,6.3,6.18,3.91
CCGATTAACATCAGGGGATTAACTGATGTTAATCGGGTCTTGATTCGCTTGACGCTGCTG,5.48,6.31,7.11,2.99,8.54,5.82,4.93
CCGATTAACATCAGGGGGATTAATGATGTTAATCGGGTCTTGATTCGCTTGACGCTGCTG,6.25,6.39,7.21,6.77,5.97,5.39,6.36
CCGATTAACATCAGGGCTTCCCCTGATGTTAATCGGGTCTTGATTCGCTTGACGCTGCTG,9.17,10.8,8.58,4.03,10.4,9.48,6.74
CCGATTAACATCAAAATCCCCCGTGATGTTAATCGGGTCTTGATTCGCTTGACGCTGCTG,9.02,9.33,10.1,8.56,9.89,7.76,8.02
CCGATTAACATCAAAGTCTCCCCTGATGTTAATCGGGTCTTGATTCGCTTGACGCTGCTG,5.38,4.52,5.65,7.88,1.57,3.98,3.28
CCGATTAACATCAAATTCCCCCATGATGTTAATCGGGTCTTGATTCGCTTGACGCTGCTG,8.6,8.92,9.99,9.97,7.71,6.9,7.09
CCGATTAACATCAGGGGGAACCATGATGTTAATCGGGTCTTGATTCGCTTGACGCTGCTG,7.4,6.04,7.3,8.58,5.08,4.5,5.84
CCGATTAACATCAAGATTTCCCCTGATGTTAATCGGGTCTTGATTCGCTTGACGCTGCTG,8.78,10.4,13.2,9.09,6.87,7.44,7.38
